PubChem BioAssay (Tox21)
Several values for one entry are separate records, joined by “and”; a condition that tells them apart may be missing. Equal entries are not always repeated. Inconclusive results are not listed. Entries that show only a call come without a potency. Some compounds were tested as several samples or in several runs, with calls that do not always agree. Activity calls are given as the source filed them. The call rests on the fitted dose curve; in most records, active means well fitted curve in the direction sought with a large enough effect in the repeat runs; inconclusive means weak or mixed curves; inactive means no such curve, though single readings can be large; an effect the other way counts as inactive or inconclusive.

Key:
[1] = target: Cytochrome P450 2C19 (Homo sapiens) (UniProt P33261); experiment: Cytochrome P450 Family 2 Subfamily C Member 19 (CYP2C19) small molecule antagonists: luciferase reporter qHTS assay (AID 1671197); further: nearly all actives have a fitted effect of over 65% in size; on activity change, negative = inhibition: series mostly up to about 120 µM
Cytochrome P450 2C19 (Homo sapiens), sequence (P33261 whole entry, looked up): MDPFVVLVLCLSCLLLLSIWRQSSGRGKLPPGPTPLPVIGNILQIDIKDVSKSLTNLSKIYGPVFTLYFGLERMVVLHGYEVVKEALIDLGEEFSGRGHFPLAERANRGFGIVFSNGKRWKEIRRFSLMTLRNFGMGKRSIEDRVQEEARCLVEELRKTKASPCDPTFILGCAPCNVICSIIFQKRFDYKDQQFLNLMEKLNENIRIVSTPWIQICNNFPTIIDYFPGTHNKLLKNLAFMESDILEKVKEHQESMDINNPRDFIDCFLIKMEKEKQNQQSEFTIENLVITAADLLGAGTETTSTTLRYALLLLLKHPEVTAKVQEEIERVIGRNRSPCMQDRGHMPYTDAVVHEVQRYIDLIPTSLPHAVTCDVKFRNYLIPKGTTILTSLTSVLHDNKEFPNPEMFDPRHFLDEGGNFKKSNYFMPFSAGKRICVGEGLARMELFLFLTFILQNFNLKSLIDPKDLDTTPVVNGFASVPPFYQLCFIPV
In short: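 P450-Glo CYP2C19 screening system; proluciferin substrate; DMSO compound stocks; 10 min RT preincubation; NADPH regeneration, 1 h at 37C; luciferin detection reagent, 20 min RT; luminescence as RLU.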

[2] = target: Cytochrome P450 2C9 (Homo sapiens) (UniProt P11712); experiment: Cytochrome P450 Family 2 Subfamily C Member 9 (CYP2C9) small molecule antagonists: luciferase reporter qHTS assay (AID 1671198); further: nearly all actives have a fitted effect of over 50% in size; on activity change, negative = inhibition: series mostly up to about 120 µM
Cytochrome P450 2C9 (Homo sapiens), sequence (P11712 whole entry, looked up): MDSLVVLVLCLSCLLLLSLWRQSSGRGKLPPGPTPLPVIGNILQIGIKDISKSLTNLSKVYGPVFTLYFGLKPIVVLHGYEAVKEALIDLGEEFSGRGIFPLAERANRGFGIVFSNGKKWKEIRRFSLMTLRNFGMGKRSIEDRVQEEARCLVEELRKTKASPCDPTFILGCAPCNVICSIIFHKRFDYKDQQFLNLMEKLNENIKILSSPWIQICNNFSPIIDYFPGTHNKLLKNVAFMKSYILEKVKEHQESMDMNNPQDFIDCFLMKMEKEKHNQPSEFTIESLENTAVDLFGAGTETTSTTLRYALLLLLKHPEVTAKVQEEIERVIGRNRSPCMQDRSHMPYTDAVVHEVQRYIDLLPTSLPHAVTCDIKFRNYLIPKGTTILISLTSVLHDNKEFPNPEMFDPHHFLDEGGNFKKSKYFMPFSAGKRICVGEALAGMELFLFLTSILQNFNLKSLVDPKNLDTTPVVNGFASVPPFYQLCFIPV
In short: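 P450-Glo proluciferin substrate with CYP2C9 enzyme; 10 min RT preincubation, then NADPH regeneration 1 h at 37C; luciferin detection reagent 20 min RT, luminescence in relative luminescence units.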

[3] = target: Cytochrome P450 1A2 (Homo sapiens) (UniProt P05177); experiment: Cytochrome P450 Family 1 Subfamily A Member 2 (CYP1A2) small molecule antagonists: luciferase reporter qHTS assay (AID 1671199); further: nearly all actives have a fitted effect of over 50% in size; on activity change, negative = inhibition: series mostly up to about 120 µM
Cytochrome P450 1A2 (Homo sapiens), sequence (P05177 whole entry, looked up): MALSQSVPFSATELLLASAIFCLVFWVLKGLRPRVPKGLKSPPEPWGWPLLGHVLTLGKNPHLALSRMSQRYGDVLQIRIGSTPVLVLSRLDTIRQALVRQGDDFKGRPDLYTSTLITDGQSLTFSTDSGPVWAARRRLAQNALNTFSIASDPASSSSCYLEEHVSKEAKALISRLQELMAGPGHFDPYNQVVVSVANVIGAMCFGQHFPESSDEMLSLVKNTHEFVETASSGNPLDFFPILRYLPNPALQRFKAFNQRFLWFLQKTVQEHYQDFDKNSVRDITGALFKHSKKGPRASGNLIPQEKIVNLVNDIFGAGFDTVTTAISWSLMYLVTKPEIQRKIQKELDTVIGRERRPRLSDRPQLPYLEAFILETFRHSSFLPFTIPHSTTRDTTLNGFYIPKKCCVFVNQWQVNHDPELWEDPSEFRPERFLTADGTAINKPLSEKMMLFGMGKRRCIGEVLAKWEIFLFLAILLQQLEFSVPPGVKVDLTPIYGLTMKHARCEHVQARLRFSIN
In short: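 Human CYP1A2 activity measured with a P450-Glo proluciferin substrate; compounds in DMSO preincubated 10 min at room temperature with enzyme-substrate mix, then NADPH regeneration system added for 1 h. Luciferin detection reagent, 20 min, luminescence read.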

[4] = target: Voltage-gated inwardly rectifying potassium channel KCNH2 (Homo sapiens) (UniProt Q12809); experiment: Human Ether-a-go-go-Related Gene (hERG) channel small molecule antagonists: fluorescence cell-based qHTS assay (AID 1671200); further: nearly all actives have a fitted effect of over 50% in size;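 on activity change, negative = inhibition: hERG-expressing U2OS cells given a thallium stimulus after FluxOR II dye loading; series mostly up to about 77 µM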
Voltage-gated inwardly rectifying potassium channel KCNH2 (Homo sapiens), sequence (Q12809 whole entry, looked up): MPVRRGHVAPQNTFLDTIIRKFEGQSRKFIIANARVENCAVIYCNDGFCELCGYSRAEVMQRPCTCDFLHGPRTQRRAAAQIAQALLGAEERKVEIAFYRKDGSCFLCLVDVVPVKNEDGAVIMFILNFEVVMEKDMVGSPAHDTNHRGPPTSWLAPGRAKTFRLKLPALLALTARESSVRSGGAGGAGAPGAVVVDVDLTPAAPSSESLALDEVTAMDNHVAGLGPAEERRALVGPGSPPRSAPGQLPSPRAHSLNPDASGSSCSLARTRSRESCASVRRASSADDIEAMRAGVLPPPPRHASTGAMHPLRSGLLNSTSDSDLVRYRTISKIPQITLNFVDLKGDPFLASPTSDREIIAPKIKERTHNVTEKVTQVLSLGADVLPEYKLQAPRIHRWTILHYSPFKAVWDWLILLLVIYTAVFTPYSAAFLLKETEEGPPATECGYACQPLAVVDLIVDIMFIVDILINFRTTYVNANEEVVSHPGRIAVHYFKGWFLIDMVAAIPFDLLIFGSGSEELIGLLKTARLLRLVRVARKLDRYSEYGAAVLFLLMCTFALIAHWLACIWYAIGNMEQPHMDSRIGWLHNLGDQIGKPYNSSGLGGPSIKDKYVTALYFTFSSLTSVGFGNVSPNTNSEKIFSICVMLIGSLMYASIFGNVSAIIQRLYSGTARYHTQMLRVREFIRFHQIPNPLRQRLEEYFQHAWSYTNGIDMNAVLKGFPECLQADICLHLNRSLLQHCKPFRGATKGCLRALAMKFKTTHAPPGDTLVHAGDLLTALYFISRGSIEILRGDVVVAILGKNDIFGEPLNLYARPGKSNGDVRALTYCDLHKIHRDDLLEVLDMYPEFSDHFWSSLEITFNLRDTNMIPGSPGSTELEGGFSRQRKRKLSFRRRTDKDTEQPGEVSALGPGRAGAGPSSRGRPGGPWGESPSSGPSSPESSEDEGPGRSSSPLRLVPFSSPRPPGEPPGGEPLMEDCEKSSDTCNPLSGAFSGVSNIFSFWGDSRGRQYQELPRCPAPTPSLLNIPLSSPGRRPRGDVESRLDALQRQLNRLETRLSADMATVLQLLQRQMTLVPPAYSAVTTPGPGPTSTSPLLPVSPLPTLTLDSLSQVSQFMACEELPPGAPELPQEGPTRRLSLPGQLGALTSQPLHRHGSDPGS
In short: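 Fluorescence at 540 nm emission (480 nm excitation) was recorded kinetically for 2 min at 1-second intervals once the thallium-containing stimulus reached cells previously loaded with FluxOR II dye.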

[5] = target: Cytochrome P450 3A4 (Homo sapiens) (UniProt P08684); experiment: Cytochrome P450 Family 3 Subfamily A Member 4 (CYP3A4) small molecule antagonists: luciferase reporter qHTS assay (AID 1671201); further: nearly all actives have a fitted effect of over 50% in size; on activity change, negative = inhibition: series mostly up to about 120 µM
Cytochrome P450 3A4 (Homo sapiens), sequence (P08684 whole entry, looked up): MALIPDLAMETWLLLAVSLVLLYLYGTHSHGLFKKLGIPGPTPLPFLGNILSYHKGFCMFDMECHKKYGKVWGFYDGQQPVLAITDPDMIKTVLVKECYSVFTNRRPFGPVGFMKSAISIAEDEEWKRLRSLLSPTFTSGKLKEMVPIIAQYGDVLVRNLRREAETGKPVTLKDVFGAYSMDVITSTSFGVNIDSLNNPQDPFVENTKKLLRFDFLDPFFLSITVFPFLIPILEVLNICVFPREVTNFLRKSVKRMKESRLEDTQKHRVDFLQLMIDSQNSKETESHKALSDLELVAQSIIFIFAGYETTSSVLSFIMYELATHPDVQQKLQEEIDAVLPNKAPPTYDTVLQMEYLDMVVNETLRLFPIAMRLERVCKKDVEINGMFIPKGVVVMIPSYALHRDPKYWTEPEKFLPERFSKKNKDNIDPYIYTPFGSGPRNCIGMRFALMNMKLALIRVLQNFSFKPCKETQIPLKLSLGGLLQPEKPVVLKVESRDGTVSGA
In short: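 qHTS, 1536-well. CYP3A4 + proluciferin substrate, cpd 10 min RT → NADPH regen 1 h RT → detection reagent 20 min → luminescence (RLU). Ketoconazole positive control.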
Potency means the concentration at half of the fitted maximal effect.

Row | Structure (SMILES) | Potency [1] | Potency [2] | Potency [3] | Potency [4] | Potency [5] | activity change, negative = inhibition [1] | activity change, negative = inhibition [3]
1 | C=C(C)[C@H]1CC=C(C)C(=O)C1 | inactive | inactive | inactive | inactive | inactive |  | 
2 | CCc1ccccc1CC |  | inactive |  | inactive | inactive | 2.36% [at 23.6 µM] (inactive) | -28.6% [at 23.6 µM] (inactive)
3 | Cc1ccc(S(=O)(=O)N=C=O)cc1 | inactive | inactive | inactive | inactive | inactive |  | 
4 | O=C(O)Cn1c(=O)n(Cc2ccc(Br)cc2F)c(=O)c2ccc(Cl)cc21 | inactive | 31.7 µM (active) and 15.5 µM (active) | 79.6 µM (active) and inactive | inactive | inactive |  | 
5 | CCNC(=S)NCC | inactive | inactive | 44.8 µM (active) | inactive | inactive |  | 
6 | C=CC[N+](C)(C)CC=C | 56.8 µM (active) and inactive | inactive | inactive | inactive | inactive |  | 
7 | CCOCC(=O)O | inactive | inactive | inactive | inactive | inactive |  | 
8 | Cc1ccc([N+](=O)[O-])cc1S(=O)(=O)O | 35.6 µM (active) | 56.4 µM (active) | inactive and 63.3 µM (active) | inactive | inactive |  | 
9 | CCOC(=O)n1ccn(C)c1=S | inactive | inactive | 39.9 µM (active) and inactive | inactive | inactive |  | 
10 | COCCCN | inactive | inactive | inactive | inactive | inactive |  | 
11 | O=c1[nH]cnc2[nH]ncc12 | inactive | inactive | inactive | inactive | inactive |  | 
12 | CC(C)(C#N)c1cc(Cn2cncn2)cc(C(C)(C)C#N)c1 | 21.8 µM (active) and 15.5 µM (active) | 9.75 µM (active) and 8.71 µM (active) | 9.75 µM (active) and 15.5 µM (active) | inactive |  |  | 
13 | C[C@]12CC[C@@H]3c4ccc(O)cc4CC[C@H]3[C@@H]1C[C@@H](O)[C@@H]2O | inactive | inactive | 31.7 µM (active) and inactive | inactive | inactive |  | 
14 | O=C(O)c1ccc(S(=O)(=O)N(Cl)Cl)cc1 | inactive | inactive | inactive | inactive | inactive |  | 
15 | CC(CCl)OP(=O)(OC(C)CCl)OC(C)CCl (centres undefined) | 35.7 µM (active) and 21.1 µM (active) | 40 µM (active) and 59.5 µM (active) | 28.3 µM (active) and 14.9 µM (active) | inactive |  |  | 
16 | C=CC(C)CCCC(C)(C)O (centres undefined) | inactive | inactive | 39.8 µM (active) | 43.6 µM (active) and inactive | inactive |  | 
17 | CC(C)CCCCCCCOC(=O)CCCCC(=O)OCCCCCCCC(C)C | 92.8 µM (active) and inactive | inactive | inactive | inactive | inactive |  | 
18 | COC(=O)c1cccnc1 | inactive | inactive | inactive | inactive | inactive |  | 
19 | Nc1nc(N)nc(-c2ccccc2)n1 | inactive | inactive | 31.4 µM (active) and 35.6 µM (active) | inactive | inactive |  | 
20 | CC(C)(Oc1ccc(CCNC(=O)c2ccc(Cl)cc2)cc1)C(=O)O | inactive | 28.3 µM (active) and 13.8 µM (active) | inactive | inactive | inactive |  | 
21 | O=C(O)c1cc2ccccc2cc1O | 35.3 µM (active) and 79.6 µM (active) | 62.8 µM (active) and 56.4 µM (active) | 39.9 µM (active) | inactive | inactive |  | 
22 | NCCNCCN | inactive | inactive | 71.2 µM (active) and inactive | inactive | inactive |  | 
23 | COC(=O)CCCC(=O)OC | inactive | inactive | inactive | inactive | inactive |  | 

Row | Structure (SMILES) | Potency [1] | Potency [2] | Potency [3] | Potency [4] | Potency [5] | activity change, negative = inhibition [1] | activity change, negative = inhibition [3]
24 | O=C(O)/C=C/C(=O)O | inactive | inactive | inactive | inactive | inactive |  | 
25 | C=C(C)C(=O)OCC(C)C | inactive | inactive | inactive | inactive | inactive |  | 
26 | CC(=O)CC(C)(C)O | 40.6 µM (active) and inactive | inactive | inactive | inactive | inactive |  | 
27 | CC(=O)OCc1ccco1 | 70.6 µM (active) and inactive | inactive | inactive | inactive | inactive |  | 
28 | CCO[Si](CCCN)(OCC)OCC | inactive | inactive | inactive | inactive | inactive |  | 
29 | CC(=O)OCc1ccccc1 | inactive | inactive | inactive | inactive | inactive |  | 
30 | NCCCCCCN | inactive | inactive | inactive | inactive | inactive |  | 
31 | NCCN1CCNCC1 | inactive | inactive | inactive | inactive | inactive |  | 
32 | N#Cc1ccccc1 | inactive | inactive | inactive | inactive | inactive |  | 
33 | C=Cc1ccc(C)cc1 | inactive | inactive | inactive | inactive | inactive |  | 
34 | CN1C(=O)CC[C@H]1c1cccnc1 | inactive | inactive | inactive | inactive |  |  | 
35 | OC1C(O)C(O)C(O)C(O)C1O (centres undefined) | inactive | inactive | inactive | inactive | inactive |  | 
36 | CN(C)c1ccc(O)c2c1C[C@H]1C[C@H]3[C@H](N(C)C)C(=O)C(C(N)=O)=C(O)[C@@]3(O)C(=O)C1=C2O | inactive | inactive | inactive | inactive | inactive |  | 
37 | CCCCC(C=O)CC (centres undefined) | inactive | inactive | inactive | inactive | inactive |  | 
38 | COc1ccc([N+](=O)[O-])cc1N | 35.7 µM (active) and 79.6 µM (active) | 40.1 µM (active) and 63.3 µM (active) | 22.5 µM (active) and 31.7 µM (active) | inactive | 35.7 µM (active) and 35.6 µM (active) |  | 
39 | CC(=O)c1ccc(O)cc1 | inactive | inactive | inactive | inactive | inactive |  | 
40 | CCCCCCCCCCCCCCCCO | inactive | 17.8 µM (active) and inactive | inactive | inactive | inactive |  | 
41 | CCNc1cccc(C)c1 | 30.5 µM (active) and inactive |  | inactive | inactive | inactive |  | 
42 | CC(C)OP(=O)(CP(=O)(OC(C)C)OC(C)C)OC(C)C |  | inactive | inactive | inactive |  |  | 
43 | CC(C)=CCl | inactive | inactive | inactive | inactive | inactive |  | 
44 | CC(=O)CCC=C(C)C |  | inactive | inactive | inactive | inactive |  | 
45 | CCCCCCCC=O |  | inactive | inactive | inactive | inactive |  | 
46 | Brc1ccc(Br)c(Br)c1 | inactive | inactive | inactive | inactive | inactive |  | 

Row | Structure (SMILES) | Potency [1] | Potency [2] | Potency [3] | Potency [4] | Potency [5] | activity change, negative = inhibition [1] | activity change, negative = inhibition [3]
47 | Cc1ccc(C(C)C)c(O)c1 | 71 µM (active) and 34.7 µM (active) |  | 31.7 µM (active) and 15.5 µM (active) | inactive | inactive |  | 
48 | Nc1ccc(Cl)c(N)c1 | 11.3 µM (active) and 20 µM (active) |  | 40 µM (active) and 35.6 µM (active) | inactive | 11.3 µM (active) and 31.7 µM (active) |  | 
49 | CCOC(=O)c1ccc(N)cc1 | 39.9 µM (active) and inactive | 35.6 µM (active) | 12.6 µM (active) | inactive | inactive |  | 
50 | C=CC(=O)OCCC(=O)O | 104 µM (active) and inactive | inactive |  | inactive | inactive |  | 
51 | COc1ccc(CCC(C)=O)cc1 | 28.3 µM (active) and inactive | inactive | 22.4 µM (active) and 20.4 µM (active) | inactive | inactive |  | 
52 | COc1ccc(OC)cc1 | 40.7 µM (active) and inactive | inactive |  | inactive | inactive |  | 
53 | CNC(=S)N(C)C | inactive | inactive | inactive | inactive | inactive |  | 
54 | CCOCCOCCOCCO | 82.4 µM (active) and inactive |  |  | inactive | inactive |  | 
55 | CCCCCCCCCCCCCCCC(=O)OC(C)C |  | inactive | inactive | inactive | inactive |  | 
56 | NC(=S)NNC(N)=S | 34.7 µM (active) and inactive | 35.6 µM (active) | inactive | inactive | inactive |  | 
57 | CC(=O)Oc1ccc(C)cc1 | inactive | inactive | inactive | inactive | inactive |  | 
58 | CCCCCCC=O | 40.8 µM (active) and 39.9 µM (active) |  | inactive | inactive | inactive |  | 
59 | CCCOC(=O)c1ccccc1 | inactive | inactive | inactive | inactive | inactive |  | 
60 | C[C@]12CCC(=O)C=C1CC[C@@H]1[C@@H]2[C@@H](O)C[C@@]2(C)[C@H]1CC[C@]2(O)C(=O)CO | inactive | inactive |  | inactive |  |  | 
61 | COc1ccc(C)cc1N | 38.6 µM (active) and 35.6 µM (active) |  | 28.3 µM (active) | inactive | 6.86 µM (active) and 20 µM (active) |  | 
62 | O=C(OCC1CCC2OC2C1)C1CCC2OC2C1 (centres undefined) | inactive | 71 µM (active) |  | inactive |  |  | 
63 | O=C1c2ccccc2CCc2ccccc21 |  | 36.3 µM (active) | 1.45 µM (active) and 1.62 µM (active) | inactive | inactive |  | 
64 | Clc1ccccn1 |  | inactive | inactive | inactive | inactive |  | 
65 | O=C1CCCC1 | inactive | inactive | inactive | inactive | inactive |  | 
66 | O=C(O)c1ccccc1C(=O)O | 41.2 µM (active) and 82.1 µM (active) | inactive |  | inactive | inactive |  | 
67 | CCCCCCCCCCO | inactive | inactive | inactive and 31.7 µM (active) | inactive | inactive |  | 
68 | Cc1ccc2ncccc2c1 | inactive |  | 39.9 µM (active) and inactive | inactive | inactive |  | 
69 | OCc1cccc(Oc2ccccc2)c1 |  | 56.4 µM (active) | 20.3 µM (active) and 39.9 µM (active) | inactive | inactive |  | 
